Reference: PubChem BioAssay AID1159580 (chemical genetic matrix, 2015)
Hit rate of the full screen: of about 5,500 compounds, about 2,000 (36%) were called active. Roughly 18% stayed inconclusive and do not appear here. Cut-off read from the data, not from the text of the source: active = normalized growth mostly below about 0.91 (no sharp cut-off); inconclusive = no clear call, values can overlap the other calls; inactive = mostly above about 0.92. This is one part of the list.

Assay: chemical genetic growth profiling, strain panel (AID 1159580);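 note: tested at 20 µM; growth read once vehicle control cultures reached saturation at 30 °C; 1 = growth at the plate median or of vehicle wells; lower values mean less growth of the strain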
Settings: growth OD

Measured: normalized growth

Cc1cc(/C=C/c2ccc3cc(N(C)C)ccc3[n+]2C)c(C)n1-c1ccccc1
active: S. cerevisiae deletion strains, locus YKL160W, strain elf1, active compounds read low 0.829 | S. cerevisiae deletion strains, locus YKL190W, strain CNB1, active compounds read low 0.692 | S. cerevisiae deletion strains, locus YLL026W, active compounds read low 0.926 | S. cerevisiae deletion strains, locus YLR027C, strain aat2, active compounds read low 0.909 | S. cerevisiae deletion strains, locus YLR058C, strain SHM2, active compounds read low 0.887 | S. cerevisiae deletion strains, locus YLR221C, strain rsa3, active compounds read low 0.905 | S. cerevisiae deletion strains, locus YLR262C, strain YPT6 (second series), active compounds read low 0.717 | S. cerevisiae deletion strains, locus YLR320W, strain mms22, active compounds read low 0.797 | S. cerevisiae deletion strains, locus YLR342W, strain FKS1 (second series), active compounds read low 0.774 | S. cerevisiae deletion strains, locus YLR342W, strain FKS1, active compounds read low 0.832 | S. cerevisiae deletion strains, locus YLR418C, strain cdc73, active compounds read low 0.385 | S. cerevisiae deletion strains, locus YML016C, strain PPZ1, active compounds read low 0.906 | S. cerevisiae deletion strains, locus YMR058W, strain fet3, active compounds read low 0.863 | S. cerevisiae deletion strains, locus YMR125W, strain sto1, active compounds read low 0.819 | S. cerevisiae deletion strains, locus YMR129W, active compounds read low 0.874 | S. cerevisiae deletion strains, locus YMR307W, strain GAS1, active compounds read low 0.583 | S. cerevisiae deletion strains, locus YNL067W, strain RPL9B, active compounds read low 0.842 | S. cerevisiae deletion strains, locus YNL071W, strain lat1, active compounds read low 0.762 | S. cerevisiae deletion strains, locus YNL128W, strain TEP1, active compounds read low 0.202 | S. cerevisiae deletion strains, locus YNL153C, strain GIM3, active compounds read low 0.709 | S. cerevisiae deletion strains, locus YNL209W, strain ssb2, active compounds read low 0.848 | S. cerevisiae deletion strains, locus YNL233W, strain BNI4, active compounds read low 0.749 | S. cerevisiae deletion strains, locus YNL248C, strain rpa49, active compounds read low 0.714 | S. cerevisiae deletion strains, locus YNL307C, strain MCK1, active compounds read low 0.863 | S. cerevisiae deletion strains, locus YNL322C, strain KRE1, active compounds read low 0.686 | S. cerevisiae deletion strains, locus YNR052C, strain pop2, active compounds read low 0.731 | S. cerevisiae deletion strains, locus YOL006C, strain TOP1, active compounds read low 0.382 | S. cerevisiae deletion strains, locus YOR070C, strain gyp1, active compounds read low 0.91 | S. cerevisiae deletion strains, locus YOR080W, strain dia2, active compounds read low 0.892 | S. cerevisiae deletion strains, locus YOR083W, strain WHI5, active compounds read low 0.804 | S. cerevisiae deletion strains, locus YOR106W, strain vam3, active compounds read low 0.754 | S. cerevisiae deletion strains, locus YOR265W, strain rbl2, active compounds read low 0.92 | S. cerevisiae deletion strains, locus YOR270C, strain vph1, active compounds read low 0.728 | S. cerevisiae deletion strains, locus YPL051W, strain arl3, active compounds read low 0.914 | S. cerevisiae deletion strains, locus YPL106C, strain sse1, active compounds read low 0.468 | S. cerevisiae deletion strains, strain wtn01, active compounds read low 0.775 | S. cerevisiae strains, strain wild type, active compounds read low 0.484
inactive: S. cerevisiae deletion strains, locus YJR066W, strain TOR1, active compounds read low 0.948 | S. cerevisiae deletion strains, locus YKL068W, active compounds read low 1.03 | S. cerevisiae deletion strains, locus YKL085W, strain MDH1 (second series), active compounds read low 1.03 | S. cerevisiae deletion strains, locus YKL085W, strain MDH1, active compounds read low 1.03 | S. cerevisiae deletion strains, locus YKR001C, strain vps1, active compounds read low 0.987 | S. cerevisiae deletion strains, locus YKR026C, strain gcn3, active compounds read low 1.01 | S. cerevisiae deletion strains, locus YKR091W, strain srl3, active compounds read low 1.02 | S. cerevisiae deletion strains, locus YLL001W, strain dnm1, active compounds read low 0.934 | S. cerevisiae deletion strains, locus YLL041C, strain sdh2, active compounds read low 1.03 | S. cerevisiae deletion strains, locus YLR039C, strain RIC1, active compounds read low 0.703 | S. cerevisiae deletion strains, locus YLR102C, strain apc9, active compounds read low 1.01 | S. cerevisiae deletion strains, locus YLR113W, strain HOG1, active compounds read low 1.02 | S. cerevisiae deletion strains, locus YLR258W, strain gsy2, active compounds read low 0.986 | S. cerevisiae deletion strains, locus YLR262C, strain YPT6, active compounds read low 0.776 | S. cerevisiae deletion strains, locus YLR268W, strain sec22, active compounds read low 0.919 | S. cerevisiae deletion strains, locus YLR330W, strain CHS5, active compounds read low 1 | S. cerevisiae deletion strains, locus YLR357W, strain rsc2, active compounds read low 1.09 | S. cerevisiae deletion strains, locus YLR370C, strain arc18, active compounds read low 0.986 | S. cerevisiae deletion strains, locus YLR371W, strain rom2, active compounds read low 1.02 | S. cerevisiae deletion strains, locus YLR384C, strain iki3, active compounds read low 1 | S. cerevisiae deletion strains, locus YML032C, strain rad52, active compounds read low 0.947 | S. cerevisiae deletion strains, locus YML120C, strain ndi1, active compounds read low 0.93 | S. cerevisiae deletion strains, locus YML124C, strain tub3, active compounds read low 1.02 | S. cerevisiae deletion strains, locus YMR078C, strain ctf18, active compounds read low 1.02 | S. cerevisiae deletion strains, locus YMR205C, strain PFK2, active compounds read low 1.04 | S. cerevisiae deletion strains, locus YMR223W, strain ubp8, active compounds read low 0.949 | S. cerevisiae deletion strains, locus YMR231W, strain pep5, active compounds read low 1.01 | S. cerevisiae deletion strains, locus YNL183C, strain NPR1, active compounds read low 0.962 | S. cerevisiae deletion strains, locus YNL250W, strain rad50, active compounds read low 1.02 | S. cerevisiae deletion strains, locus YNL271C, strain bni1, active compounds read low 1.02 | S. cerevisiae deletion strains, locus YNL298W, strain CLA4, active compounds read low 1.01 | S. cerevisiae deletion strains, locus YNL322C, strain KRE1 (second series), active compounds read low 1.01 | S. cerevisiae deletion strains, locus YNR049C, strain mso1, active compounds read low 1.01 | S. cerevisiae deletion strains, locus YOL012C, strain htz1 0.461 | S. cerevisiae deletion strains, locus YOL147C, strain pex11, active compounds read low 0.999 | S. cerevisiae deletion strains, locus YOR001W, strain rrp6, active compounds read low 0.954 | S. cerevisiae deletion strains, locus YOR061W, strain CKA2, active compounds read low 0.909 | S. cerevisiae deletion strains, locus YOR069W, strain VPS5, active compounds read low 0.995 | S. cerevisiae deletion strains, locus YOR136W, strain idh2, active compounds read low 0.997 | S. cerevisiae deletion strains, locus YOR144C, strain elg1, active compounds read low 1 | S. cerevisiae deletion strains, locus YOR184W, strain ser1, active compounds read low 0.928 | S. cerevisiae deletion strains, locus YOR231W, strain MKK1, active compounds read low 1.01 | S. cerevisiae deletion strains, locus YOR290C, strain snf2, active compounds read low 0.947 | S. cerevisiae deletion strains, locus YOR316C, strain cot1, active compounds read low 1.01 | S. cerevisiae deletion strains, locus YPL078C, strain atp4, active compounds read low 0.96 | S. cerevisiae deletion strains, locus YPL240C, strain hsp82, active compounds read low 1.01 | S. cerevisiae deletion strains, locus YPL256C, strain CLN2, active compounds read low 1.02 | S. cerevisiae deletion strains, locus YPR119W, strain clb2, active compounds read low 1.01 | S. cerevisiae deletion strains, locus YPR141C, strain kar3, active compounds read low 1.04 | S. cerevisiae deletion strains, locus YPR163C, strain tif3, active compounds read low 1.01 | S. cerevisiae deletion strains, locus YPR167C, strain met16, active compounds read low 0.989
